From PubChem BioAssay
RORgamma inh = qHTS for inhibitors of ROR gamma transcriptional activity. hit rate 5.4% among 310,000. AID 2551, 2010. Drosophila S2 Gal4-RORgamma UAS-luciferase reporter, 20 h. Potency, µM (top dose mostly 53.6 µM), most hits filed as inhibitors; further: nearly all actives have a fitted effect of over 60% in size
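Luminescence from a UAS-regulated Photinus luciferase reporter in stably transfected Drosophila Schneider cells is measured; decreased signal marks ROR gamma inhibition. Fusion expression is induced by 700 uM copper sulfate for 20 hr.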
VP16 counter = VP16 counterscreen qHTS for inhibitors of ROR gamma transcriptional activity; hit rate 3.5% among 310,000; Potency, µM (doses to about 53.6 µM), hits mostly inhibitors; Drosophila S2 Gal4-VP16 UAS-luciferase, luminescence, 20 h;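 further: Gal4-VP16 expression switched on by copper sulfate through the metallothionein promoter; nearly all actives have a fitted effect of over 50% in size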
12-LOX inh = Primary qHTS assay for inhibitors of human arachidonate 12S-lipoxygenase (ALOX12): Round 2. Polyunsaturated fatty acid lipoxygenase ALOX12 (Homo sapiens), P18054. purified 12hLO, xylenol orange hydroperoxide absorbance. Potency, µM (titrated, usually from 108 µM), usual class: inhibitors. hit rate 1.1% among 580,000. AID 1671190, 2021
Target sequence (P18054 whole entry, looked up): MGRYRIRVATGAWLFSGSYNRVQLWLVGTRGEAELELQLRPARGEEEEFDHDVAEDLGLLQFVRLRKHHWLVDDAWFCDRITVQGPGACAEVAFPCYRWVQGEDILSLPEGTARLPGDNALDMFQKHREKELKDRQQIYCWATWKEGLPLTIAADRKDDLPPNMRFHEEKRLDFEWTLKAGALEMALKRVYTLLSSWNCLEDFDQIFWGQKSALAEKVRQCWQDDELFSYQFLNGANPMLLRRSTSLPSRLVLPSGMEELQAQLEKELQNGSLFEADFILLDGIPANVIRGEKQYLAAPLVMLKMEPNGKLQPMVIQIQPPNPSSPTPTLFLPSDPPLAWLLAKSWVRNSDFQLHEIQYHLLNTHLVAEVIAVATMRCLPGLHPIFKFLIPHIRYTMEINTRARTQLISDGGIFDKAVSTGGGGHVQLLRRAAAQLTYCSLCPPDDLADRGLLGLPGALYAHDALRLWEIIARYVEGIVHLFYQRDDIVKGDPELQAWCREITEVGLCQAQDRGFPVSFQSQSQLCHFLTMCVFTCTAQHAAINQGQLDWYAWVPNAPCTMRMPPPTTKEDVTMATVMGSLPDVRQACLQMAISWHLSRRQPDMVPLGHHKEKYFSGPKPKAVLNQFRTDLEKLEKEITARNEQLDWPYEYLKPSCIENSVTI
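Purified human 12hLO (150 nM final) in 25 mM Hepes, 0.01% Triton X-100, pH 7.0 was preincubated 15 min at room temperature with compound. Then 40 uM arachidonic acid was added, 30 min. Hydroperoxide was read by Fe-XO absorbance ratio 573/405 nm.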
ELG1 repair inh = qHTS screen for small molecules that inhibit ELG1-dependent DNA repair in human embryonic kidney (HEK293T) cells expressing luciferase-tagged ELG1. HEK293T ELG1-luciferase reporter, luminescence, 16 h; DNA damage induced by 5-fluorouridine. AID 504467, 2011. hit rate 2.3% among 330,000. Potency, µM (highest dose often 46.1 µM), usual class: inhibitors; further: nearly all actives have a fitted effect of over 55% in size
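Reporter activity after DNA damage by 5-fluorouridine is monitored. Compound-treated cells incubate 16 hr at 37 °C, then ONE-Glo is added for 30 min before luminescence reading.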
DT40 TDP1 no CPT = qHTS for Inhibitors of human tyrosyl-DNA phosphodiesterase 1 (TDP1): qHTS in cells in absence of CPT | DT40 Tdp1-/- hTDP1 cells, no CPT, ATP luminescence, 48 h | Potency, µM (titrated, usually from 46.2 µM), usual class: inhibitors | hit rate 15% among 420,000 | AID 686978, 2013; further: nearly all actives have a fitted effect of over 55% in size
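Chicken DT40 Tdp1-/- cells stably complemented with human TDP1 were seeded at 400 cells/well with DMSO in place of 20 nM camptothecin. After compound pinning, cells grew at least 48 hr at 37 °C; viability read by CellTiter-Glo luminescence.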
DT40 TDP1 CPT = qHTS for Inhibitors of human tyrosyl-DNA phosphodiesterase 1 (TDP1): qHTS in cells in presence of CPT | chicken DT40 Tdp1-/-;hTDP1 cells + 20 nM CPT, ATP luminescence, 48 h | AID 686979, 2013 | Potency, µM (titrated, usually from 46.2 µM), usual class: inhibitors | hit rate 12% among 420,000; further: nearly all actives have a fitted effect of over 55% in size
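Cell growth measured by CellTiter-Glo luminescence after a minimum 48 h, 37 C compound exposure with 20 nM CPT in Tdp1-knockout DT40 cells stably expressing hTDP1, seeded 400/well; qHTS titration format.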
Numbers stand for hits; – = inactive; ? = inconclusive; · = no result given; ! = repeats disagree; [ ] = dose if it differs, or a comment. The list is not random: actives were taken first. Their share in the collection is about 15%. The call rests on the fitted dose curve; in most records, active means well fitted curve in the direction sought with a large enough effect; inconclusive means small, poorly fitted or top-dose-only effect, or another doubt; inactive means no such curve, though single readings can be large; an effect the other way counts as inactive or inconclusive.

SMILES	RORgamma inh	VP16 counter	12-LOX inh	ELG1 repair inh	DT40 TDP1 no CPT	DT40 TDP1 CPT
CCOC(=O)c1c(C)n(-c2ccccc2)c2ccc(OC(=O)c3ccccc3NC(=O)C(C)C)cc12	·	·	–	·	18µM	?
CCOC(=O)C1=C(CS(=O)(=O)c2ccc(Br)cc2)NC(=O)NC1c1ccccc1 (stereo not given)	·	·	–	·	?	21µM
Cc1ccc(OCCCSc2nc(-c3ccc(C(C)(C)C)cc3)nc3cc(=O)[nH]n23)cc1C	·	·	–	·	25.9µM	?
O=C(c1ccc(-c2ccc(O)cc2)cc1)N1CCOC2(CNCCOC2)C1 (stereo not given)	·	·	–	·	·	·
Cc1cccc(C(=O)N2CCC3(CC2)c2nc[nH]c2CCN3CC(C)C)n1	·	·	–	·	·	·
COc1cc(OC)c(NC(=O)C(C)n2nc(-c3ccc(C)c(C)c3)ccc2=O)cc1Cl (stereo not given)	·	·	–	·	13µM	15µM
Cc1ccc(C(=O)c2cc([N+](=O)[O-])ccc2N2CC(C)OC(C)C2)cc1 (stereo not given)	–	–	–	–	3.3µM	5.8µM
CCC(=O)N1CCC(C(=O)Nc2ccc(S(=O)(=O)N3CCCC3)cc2)CC1	·	·	–	·	·	·
CC(C)NC(=O)NC[C@H]1O[C@@H]2C[C@@H](CC(=O)N3CCOCC3)O[C@@H]2[C@@H]1O	·	·	–	·	·	·
CC1CCCCN1C(=O)CSc1c2c(nc3cc(Cl)ccc13)CCCC2 (stereo not given)	·	·	–	·	18µM	?
CN(C1CCCCC1)S(=O)(=O)c1ccc(=S)[nH]c1	·	·	40µM	–	?	?
O=C(COC(=O)c1ccc(O)cc1O)Nc1ccc2c(c1)OCCO2	·	·	?	?	9.2µM	9.2µM
Cc1ccc(Cl)cc1NC(=O)c1cc2c(=O)n3cccc(C)c3nc2n1C	·	·	–	·	0.517µM	0.581µM
COc1cc2nc(CCNCc3ccccc3)nc(NC3CCN(C)CC3)c2cc1OC	·	·	·	·	5µM	5.6µM
O=C(Nc1ccccc1)N1CCCN(Cc2ccccc2F)C1	–	–	–	–	?	?
COc1ccc(Cc2nc3ccc(C(=O)NCc4cccc(C)n4)cc3o2)cc1OC	·	·	–	·	?	18µM
CCOc1ccc(Oc2cc(NC(=O)c3ccco3)cc([N+](=O)[O-])c2)cc1	?	?	–	?	16µM	–
COCCn1c(CN(C)Cc2ccccc2)nc2c1c(=O)n(C)c(=O)n2C	–	–	–	?	?	?
CN(C)C(=O)c1nc2ccccc2s1	–	–	–	?	–	–
O=C(C(=Cc1ccc(F)cc1)C(=O)c1ccccc1)c1ccccc1	·	·	–	·	16µM	?
COc1ccc(-c2nn(-c3ccccc3)cc2C=O)cc1[N+](=O)[O-]	–	–	–	?	–	–
CCOC(=O)C1(CCCc2ccccc2)CCN(C(=O)CN2C(=O)CSC2=O)CC1	–	–	–	11.6µM	?	?
CC(NC(=O)c1ccc[n+]([O-])c1)c1ccc2ccccc2c1 (stereo not given)	·	·	–	·	·	·
N#Cc1c(-c2ccc(F)cc2)c(-c2ccc(F)cc2)nn(CCO)c1=O	·	·	–	·	3.26µM	4.61µM
CCN(Cc1nc2cc(Cl)ccc2c(=O)[nH]1)C(=O)Cc1csc(-c2ccc(C)cc2)n1	·	·	–	·	·	·
SMILES	RORgamma inh	VP16 counter	12-LOX inh	ELG1 repair inh	DT40 TDP1 no CPT	DT40 TDP1 CPT
CC(C(=O)NCc1ccc2c(c1)OCO2)n1nc(-c2ccccc2)c2ccccc21 (stereo not given)	·	·	–	·	·	·
COc1cc2nc(N(CCCN(C)C)C(=O)c3ccc(S(=O)(=O)N4CCc5ccccc54)cc3)sc2cc1OC	·	·	?	?	16.4µM	?
O=C(CSCc1ccc(Cl)cc1)Nc1ccc(O)cc1C(=O)O	–	–	6.31µM	–	–	–
CCNC(=O)Nc1ccc2c(c1)c(=O)n(C)n2Cc1ccc(Cl)cc1	·	·	14µM	·	–	–
CCCC(=O)Nc1oc2c(C)cccc2c(=O)c1-c1ccccc1	·	·	–	·	·	·
CC(=O)c1cccc(-c2ccnc3c2CC(C(=O)Nc2ccc(Cl)cc2)O3)c1 (stereo not given)	·	·	–	·	21µM	?
C/C(=N\NC(=S)NC1CCCCC1)c1c(F)cccc1F	0.63µM	2.8µM	?	?	?	?
COc1cccc(C2Cn3nnc(-c4nc(-c5ccc(C(F)(F)F)cc5)no4)c3CO2)c1 (stereo not given)	·	·	–	·	·	·
Cc1nc(-c2ccccc2)n(Cc2nc(-c3cccc(Cl)c3)oc2C)c(=O)c1CCO	·	·	–	·	·	·
NC(=O)N1CCC2(CC1)NC(=O)N(c1ccccc1)N2	–	–	?	–	–	–
CC(=O)c1ccc(OCC(O)COc2ccc(C(C)=O)cc2)cc1	–	–	–	–	–	–
CC(=O)c1ccc(NC(=O)C(=O)c2c[nH]c3ccccc23)cc1	·	·	–	·	·	·
O=C(NC1CCN(c2nnc3ccccn23)CC1)c1ccc(Cl)s1	·	·	–	·	·	·
CCn1c(=O)cc(OCC(=O)N2CCCC2)c2ccccc21	–	–	–	?	–	?
CCN(CC)CCOc1ccc(NC(=O)c2nn(C)c(=O)c3ccccc23)cc1	·	·	–	·	·	·
Cc1ccc(N2CCN(C(=O)c3ccccc3NC(=O)C3CC=CCC3C(=O)O)CC2)cc1 (stereo not given)	–	–	–	–	–	–
